The results in this text go back to PubChem BioAssay (NCATS).

The structures appear in SMILES notation. Results filed as inconclusive are left out. Activity calls are given as the source filed them. The call rests on the fitted dose curve; in most records, active means well fitted cell-killing curve with a large enough effect; inconclusive means small, poorly fitted or top-dose-only effect, or effect the other way; inactive means flat fitted curve, though single readings scatter.
On the % scale 0 is the no-effect control and ±100 the full control effect.

The assay is described as follows: qHTS for Inhibitors of ATXN expression: Validation of Cytotoxic Assay (AID 588349). As to conditions: cytotoxicity counter-screen for ATXN expression inhibitors, cell viability; series mostly up to 57.1 µM; activity change, negative = cytotoxicity: at the top concentration. In outline: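 HEK293 cells treated with titrated compound for 72 hr at 37 degrees C; viability read as intracellular ATP by CellTiter Glo luminescence.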
On to `CCc1cccc2c3c([nH]c12)C(CC)(CC(=O)O)OCC3` (configuration not stated), for which the “activity change, negative = cytotoxicity” value was -3.26% (inactive).
The same measure, in the same setting: to `CC1COc2c(N3CCN(C)CC3)c(F)cc3c(=O)c(C(=O)O)cn1c23` (configuration not stated) belongs -2.47% (inactive).
With `CN(C)CCC=C1c2ccccc2C=Cc2ccccc21`, the “activity change, negative = cytotoxicity” value is -28.4% (inactive).
As to `COc1cc2nc(N(C)CCCNC(=O)C3CCCO3)nc(N)c2cc1OC` (configuration not stated), the “activity change, negative = cytotoxicity” value was -14% (inactive).
Take `NC(=O)NO`: the “activity change, negative = cytotoxicity” value is -10% (inactive).
With `CN1CCN2c3ccccc3Cc3ccccc3C2C1` (configuration not stated), the “activity change, negative = cytotoxicity” value is -25.3% (inactive).
With `C[C@H]1c2cccc(O)c2C(O)=C2C(=O)[C@]3(O)C(O)=C(C(N)=O)C(=O)[C@@H](N(C)C)[C@@H]3[C@@H](O)[C@@H]21`, the “activity change, negative = cytotoxicity” value is -2.55% (inactive).
With `CC(C(=O)O)c1cccc(C(=O)c2ccccc2)c1` (configuration not stated), the “activity change, negative = cytotoxicity” value was -7.32% (inactive).
Consider `CCOC(=O)Nc1ccc(NCc2ccc(F)cc2)nc1N`, for which the “activity change, negative = cytotoxicity” value is -7.13% (inactive).
For `NC12CC3CC(CC(C3)C1)C2`, the “activity change, negative = cytotoxicity” value was -4.48% (inactive).
The same measure, in the same setting: to `CC(C)NCC(O)COc1ccc(CCOCC2CC2)cc1` (configuration not stated) belongs -24.8% (inactive); to `CCC1(C)CC(=O)NC1=O` (configuration not stated), -14.4% (inactive).
With `O=C(C1CCCCC1)N1CC(=O)N2CCc3ccccc3C2C1` (configuration not stated), the “activity change, negative = cytotoxicity” value is -21.2% (inactive).
For `CN1C2CCC1CC(OC(=O)C(CO)c1ccccc1)C2` (configuration not stated), the compound was called inactive.
`NCCc1cnc[nH]1`: the “activity change, negative = cytotoxicity” value was -10.5% (inactive).
`COc1ccc(C2CNC(=O)C2)cc1OC1CCCC1` (configuration not stated): the “activity change, negative = cytotoxicity” value was -19.6% (inactive).
Consider `NCCCCCC(=O)O`, for which the “activity change, negative = cytotoxicity” value was 3.91% (inactive).
As to `COc1ccccc1OCC(O)CN1CCN(CC(=O)Nc2c(C)cccc2C)CC1` (configuration not stated), the “activity change, negative = cytotoxicity” value was -21.8% (inactive).
For the compound `Nc1nc2c(ncn2COC(CO)CO)c(=O)[nH]1`, the “activity change, negative = cytotoxicity” value was -5.48% (inactive).
Turning to `CC[N+](CC)(CC)CCOc1cccc(OCC[N+](CC)(CC)CC)c1OCC[N+](CC)(CC)CC`, the “activity change, negative = cytotoxicity” value was 5.66% (inactive).
In the case of `Cc1cc(C(C)(C)C)cc(C)c1CC1=NCCN1`, the “activity change, negative = cytotoxicity” value was -24.4% (inactive).
As to `CC12CC3CC(C)(C1)CC(N)(C3)C2`, the “activity change, negative = cytotoxicity” value is -12.4% (inactive).
